Hit rate of the full screen: of about 16,000 compounds, about 2,600 (16%) were called active. About 20% were inconclusive and are not listed. These entries were drawn from the full list. Values without a mark were called inactive. The call rests on the fitted dose curve; in most records, active means well fitted curve in the direction sought with a large enough effect; inconclusive means small, poorly fitted or top-dose-only effect, or effect the other way; inactive means no such curve, though single readings can be large or run the other way.
Molecular target: Cytochrome P450 2D6 (Homo sapiens) (UniProt P10635)
Test: Cytochrome panel assay with activity outcomes
Details: recombinant CYP, pro-luciferin dealkylation, luminescence, p450-cyp2d6; series mostly up to 57.1 µM
On the % scale 0 is the no-effect control and ±100 the full control effect.

Sequence of Cytochrome P450 2D6 (Homo sapiens) (P10635 whole entry, looked up): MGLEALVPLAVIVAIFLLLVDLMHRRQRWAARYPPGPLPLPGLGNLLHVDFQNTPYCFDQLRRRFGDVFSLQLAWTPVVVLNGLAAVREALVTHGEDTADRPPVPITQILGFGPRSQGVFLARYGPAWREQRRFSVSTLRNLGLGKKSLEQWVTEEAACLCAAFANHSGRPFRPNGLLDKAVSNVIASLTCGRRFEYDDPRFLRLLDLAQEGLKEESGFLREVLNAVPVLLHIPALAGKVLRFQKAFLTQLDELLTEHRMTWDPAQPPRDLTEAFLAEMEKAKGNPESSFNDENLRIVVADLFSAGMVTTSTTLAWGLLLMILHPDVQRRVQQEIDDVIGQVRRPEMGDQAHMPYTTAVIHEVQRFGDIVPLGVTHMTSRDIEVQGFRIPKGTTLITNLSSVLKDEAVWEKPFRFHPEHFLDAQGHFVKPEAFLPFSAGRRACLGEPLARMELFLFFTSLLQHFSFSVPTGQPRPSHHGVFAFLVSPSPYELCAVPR

Row | Structure (SMILES) | AC50 | activity, negative = inhibition
1 | CCN1C(=O)[C@H]2[C@H]3[C@H](O)[C@H](O)C/C(=N/OCC(C)C)[C@H]3CC[C@@H]2C1=O | – | -6.52% [at 11.4 µM]
2 | Cc1cc(C)c(C#N)c(SCS(=O)c2ccc(C(C)(C)C)cc2)n1 (centres undefined) | inactive | –
3 | COC(=O)[C@@H]1[C@@H]2C[C@H]3c4[nH]c5cc(OC)ccc5c4CCN3C[C@@H]2C[C@H](OC(=O)c2cc(OC)c(OC)c(OC)c2)[C@H]1OC | – | -9.04% [at 25.6 µM]
4 | COc1ccccc1OCc1ccc(C(=O)N(C)C)o1 | inactive | –
5 | NC(=O)c1cc[n+](CC2=C(C(=O)O)N3C(=O)[C@@H](NC(=O)[C@H](c4ccccc4)S(=O)(=O)[O-])[C@@H]3SC2)cc1 | inactive | –
6 | Cc1ccc(OCC(O)Cn2c3ccccc3c3ccccc32)cc1 (centres undefined) | 6.31 µM (active) | –
7 | Cc1ccc(C(=O)NC(=S)Nc2cc(C(F)(F)F)ccc2Cl)cc1 | inactive | –
8 | COC(=O)CN1C(=O)S/C(=C/c2ccc(N3CCCCC3)o2)C1=O | inactive | –
9 | O=C(Nc1ncn[nH]1)c1ccc([N+](=O)[O-])cc1[N+](=O)[O-] | inactive | –
10 | Cc1cnn(CCC(=O)NNC(=S)Nc2ccc(F)cc2)c1 | inactive | –
11 | c1nc(NCCc2cnc[nH]2)c2[nH]cnc2n1 | – | -17.7% [at 11.4 µM]
12 | O=C(Oc1ccc(OC(=O)c2ccco2)c(S(=O)(=O)c2ccc(Br)cc2)c1)c1ccco1 | inactive | –
13 | COC(=O)NCC(c1cccnc1)N1CCN(c2ccccc2OC)CC1 (centres undefined) | inactive | –
14 | Cc1cccc(C)c1NC(=O)[C@H](C)N | inactive | –
15 | COc1cc2nc(N3CCN(C(=O)c4ccco4)CC3)nc(N)c2cc1OC | inactive | –
16 | COc1ccc(CNCCC(c2ccc(OC(C)C)cc2)C(C)C)cc1OC (centres undefined) | 0.251 µM (active) | –
17 | Cc1ccc(C(=O)NCCNC(=O)CN2CCOCC2)cc1 | inactive | –
18 | O=C(Nc1cccc(Br)c1)/C(=C\c1cccnc1)NC(=O)c1ccco1 | inactive | –
19 | CCc1cc(C(=O)OC)c(NC(=O)CCCC(=O)O)s1 | inactive | –
20 | COc1ccc(-n2ncc3c(NCC4CCCO4)ncnc32)cc1 (centres undefined) | inactive | –
21 | COc1cccc(OC)c1/C(O)=C(\C#N)c1nc2ccccc2[nH]1 | inactive | –
22 | COc1ncc2nc(-c3cc(F)cc(F)c3)c(=O)n(C3CC3)c2n1 | inactive | –
23 | N=C1SCC(=O)N1c1nc(-c2ccccc2)cs1 | inactive | –
24 | CNc1oc(C)nc1S(=O)(=O)c1ccc(C)cc1 | inactive | –
25 | COc1ccc([N+](=O)[O-])cc1N(CC(O)CN(CC(C)C)CC(C)C)S(=O)(=O)c1ccccc1 (centres undefined) | 0.398 µM (active) | –

Row | Structure (SMILES) | AC50 | activity, negative = inhibition
26 | Cc1cc(=O)n2c3ccccc3n(CC(O)CN3CCCCC3)c2c1C#N (centres undefined) | 8.91 µM (active) | –
27 | Cc1ccc(=O)n(-c2ccccc2)c1 | inactive | –
28 | Cc1cc(C=O)c(C)n1-c1ccc(N2CCCCC2)c([N+](=O)[O-])c1 | inactive | –
29 | CCCc1cc(=O)[nH]c(=S)[nH]1 | – | 8.48% [at 25.6 µM]
30 | CCOC(=O)c1c(-c2ccccc2)nc2ccc(Cl)cn12 | inactive | –
31 | CCOc1ccc(-n2c(=O)[nH]cc(C(=O)N3CCCc4ccccc43)c2=O)cc1 | inactive | –
32 | O=C(O)/C=C\[C@H](O)c1ccc(Cl)cc1 | inactive | –
33 | Cc1cc(C(F)(F)F)n2nc(-c3cnn(C)c3C(F)(F)F)c(Cl)c2n1 | inactive | –
34 | NC1(C(=O)O)C[C@@H](C(=O)O)[C@H](C(=O)O)C1 | inactive | –
35 | CCOc1ccc(NC(=S)N(Cc2ccc(N(C)C)cc2)Cc2ccco2)cc1 | 8.91 µM (active) | –
36 | Cc1cccc(CNc2nc(-c3cccc(NS(C)(=O)=O)c3)nc3ccccc23)c1 | 12.6 µM (active) | –
37 | Cn1cc(C(=O)OCC2CCN(CCNS(C)(=O)=O)CC2)c2ccccc21 | inactive | –
38 | O=C(O)c1cc(=O)c2c(OCC(O)COc3cccc4oc(C(=O)O)cc(=O)c34)cccc2o1 | inactive | –
39 | Cc1ccc(S(=O)(=O)NCC(=O)N(CC(=O)NCc2ccco2)Cc2cccs2)cc1 | 3.98 µM (active) | –
40 | CCN1CCCC1Cn1cnc2c([nH]c3ccc(C)cc32)c1=O (centres undefined) | 4.47 µM (active) | –
41 | CN1CCC2(CC1)CCN(C(=O)c1ccncc1)CC2 | inactive | –
42 | Cc1cccc(C)c1OC[C@@H](N)C(C)C | 15.8 µM (active) | –
43 | Cc1ccc(CSc2nnc(C(F)(F)F)n2Cc2ccc(F)cc2)cc1 | inactive | –
44 | CC(=O)OCC1=C(C(=O)O)N2C(=O)[C@@H](NC(=O)CSc3ccncc3)[C@@H]2SC1 | – | -9.3% [at 25.6 µM]
45 | CCCc1nnc(SCC(=O)O)n1/N=C/c1ccc2c(c1)OCO2 | inactive | –
46 | Cc1cc(C)c(C#N)c(Oc2ccccc2)n1 | inactive | –
47 | COc1cccc(OCCCOc2ccccc2C(C)C)c1 | inactive | –
48 | CCNc1ncc2nc(-c3ccc(OC)cc3)c(=O)n(Cc3ccc(F)cc3)c2n1 | inactive | –
49 | COc1ccc(Cc2nnc(NC(=O)c3ccc(Cl)c([N+](=O)[O-])c3)s2)cc1 | inactive | –

— PubChem BioAssay AID1851 (National Center for Advancing Translational Sciences (NCATS), 2009)
